D3 antag – D3 dopamine receptor (human) antagonism | P35462 | actives 2.5% (n = 360,000) | D3R cells, DiscoveRx beta-arrestin luminescence, antagonist mode; active compounds read low | AID 652054 | max response, negative = inhibition, %; in the data active = max response below about -50%; inconclusive = no clear call, values can overlap the other calls
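Cells expressing the human receptor were seeded at 1500 cells/well, incubated overnight at 37 degrees C in 5% CO2, then exposed to library compounds with dopamine controls for 90 minutes at 37 degrees C before luminescent detection.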
D3 ag – agonists of human D3 dopamine receptor | P35462 | D3R DiscoveRx beta-arrestin cells, luminescence, 90 min | max activation, % | actives 0.58% (n = 410,000) | AID 652048; in the data active = max activation above about 30%
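Cells at 1500/well, incubated overnight, then treated with pinned compounds (dopamine as control) for 90 min at 37 degrees C. DiscoveRx reagent added for 30 - 60 minutes at room temperature; luminescence read.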
D1 antag – human D1 dopamine receptor antagonism. P21728. actives 3.2% (n = 360,000). AID 504652. activity change, negative = inhibition, % at 10 µM. HEK293 TREx D1 cells, calcium flux, dopamine EC80; active compounds read low; in the data active = activity change below about -30%
Target sequence (P21728 whole entry, looked up): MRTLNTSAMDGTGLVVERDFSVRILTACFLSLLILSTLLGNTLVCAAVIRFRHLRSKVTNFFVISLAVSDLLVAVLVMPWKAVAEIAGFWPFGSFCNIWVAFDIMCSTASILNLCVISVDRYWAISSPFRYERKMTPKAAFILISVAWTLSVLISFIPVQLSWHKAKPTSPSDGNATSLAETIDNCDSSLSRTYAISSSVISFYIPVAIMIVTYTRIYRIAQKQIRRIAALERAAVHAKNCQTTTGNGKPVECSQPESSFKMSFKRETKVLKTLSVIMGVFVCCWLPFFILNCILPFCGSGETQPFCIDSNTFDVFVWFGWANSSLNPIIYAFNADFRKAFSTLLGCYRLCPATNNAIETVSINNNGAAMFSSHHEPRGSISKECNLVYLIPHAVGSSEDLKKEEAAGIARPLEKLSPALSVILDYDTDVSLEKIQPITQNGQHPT
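Cells carrying a force-coupled, tetracycline-inducible human D1 receptor report calcium flux. Each well gets a 10 s baseline, compound with 180 s monitoring, then an EC80 dopamine stimulus with a second 180 s kinetic read.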
D1 agonist – agonists of human D1 dopamine receptor; P21728; HEK293 T-REx D1 cells, calcium flux, agonist mode; activation, % at 2 µM; actives 1% (n = 360,000); in the data active = activation above about 30%
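Tetracycline-induced HEK293 TREx D1 cells, force-coupled to calcium signalling, were dye-loaded with a no-wash calcium kit. Compound was pin-added after a 10 s baseline. Fluorescence was read kinetically at 1 cycle/s for 180 s, with calcium rises flagged as agonism.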
D1 PAM – human D1 dopamine receptor positive modulation; P21728; HEK293 TREx D1 cells, calcium flux, dopamine EC20 potentiation; potentiation, % at 10 µM; actives 0.036% (n = 360,000); in the data active = potentiation above about 30%
Large screens that a line does not name were inactive; ! = a repeat was not active. Compounds with a hit are over-represented: about 6.1% of the library has one in this group of screens.

Cc1cccc(CN2CCN(CC(=O)O)C2=O)c1	D3 antag -109
O=C(COC(=O)c1ccccc1NS(=O)(=O)c1cccs1)NCC12CC3CC(CC(C3)C1)C2	none
O=C(O)Cn1cc(/C=C2/NC(=O)N(c3ccc(Cl)cc3)C2=O)c2ccccc21	none
Oc1ccc(/C=N/Nc2nc(N3CCCCCC3)nc(N3CCCCCC3)n2)c(O)c1	D3 ag 37, D1 antag -41
CCCCCCCCCCCCCCCC[n+]1cccc(C(=O)N(CC)CC)c1	D3 antag -74!, D1 agonist 279
CCOc1ccccc1CNC(=O)C1CCN(C(=O)N2CCOc3ccc(Cl)cc32)CC1	none (no result: D3 antag)
O=C(CNC(=O)Cc1ccccc1)NCc1cccc(C(F)(F)F)c1	none (no result: D1 PAM)
CCOC(=O)C(NC(=O)Nc1ccc(F)cc1)(OCC)C(F)(F)F (centres undefined)	D3 antag -53
O=c1n(Cc2ccc(Cl)cc2)c2ccccc2c2nc(-c3ccccc3)nn12	none (no result: D3 antag)
Cc1ccccc1CNC(=O)c1ccc2sc([C@H]3C[C@H](O)[C@@H](CO)O3)nc2c1	none (no result: D1 antag, D1 agonist, D1 PAM)
OCCC1CN(Cc2cc3c(cc2Cl)OCO3)CCN1C1CCCC1 (centres undefined)	D3 antag -53.5
COc1ccccc1C(CNC(=O)c1cccc(S(=O)(=O)Nc2ccc(C)cc2)c1)N1CCCC1 (centres undefined)	none
CN(C)CCNC(=O)C1Cc2c(-c3ccccc3Oc3ccccc3)ccnc2O1 (centres undefined)	none (no result: D1 antag, D1 agonist, D1 PAM)
CC(C)(C)c1ccc(C(=O)CCCSC2=C(C#N)C(c3ccco3)C3=C(CCCC3=O)N2)cc1 (centres undefined)	none
COc1cc(C(C)=O)ccc1OCC(O)CNCC1(N2CCCCC2)CCCCC1 (centres undefined)	none
COc1ccc(C(CNC(=O)C(C)Oc2ccc(Br)cc2)N2CCCC2)cc1 (centres undefined)	D3 antag -81
Cc1cccc(Cn2c(=O)n(Cc3ccccc3)c(=O)c3c2c2cc(C)ccc2n3C)c1	none (no result: D3 antag)
CC1CC(C)CN(C(=O)C2CC(=O)N(c3ccc4c(c3)OCCO4)C2)C1 (centres undefined)	none
Cc1nc(-c2ccccc2)nc2sc(C(=O)c3ccc(F)cc3)c(N)c12	D1 agonist 34
CCN(CC(=O)NCCc1ccccc1)S(=O)(=O)c1ccc(Br)cc1	D1 antag -37.2
Cc1cc(N/N=C/c2ccc(O)c(C)c2O)nc(-c2ccccc2O)n1	D1 antag -32
O=C(NC1CCN(Cc2ccccc2)CC1)C1COc2ccccc2O1 (centres undefined)	D3 antag -78.2
Cc1ccc(S(=O)(=O)c2nc(-c3ccccc3)oc2NCCN2CCOCC2)cc1	D3 antag -73
Nc1nonc1/C(=N/O)N1CCN(CCO)CC1	D3 antag -64
Cc1oc2ncn(CC(C)C)c(=O)c2c1C(=O)NC(C)c1ccccc1 (centres undefined)	none (no result: D3 antag)
COc1ccccc1OCCCCn1c(C2CC(=O)N(c3ccccc3Cl)C2)nc2ccccc21 (centres undefined)	D1 agonist 37 (no result: D3 antag)
O=S(=O)(c1ccc2c(c1)OCCO2)N1CCN(S(=O)(=O)c2ccc(F)c(F)c2F)CC1	none (no result: D3 antag, D3 ag)
O=C(O)c1ccccc1C(=O)N1CCN(Cc2ccc3c(c2)OCO3)CC1	none
NC(=O)c1c(NC(=O)c2nc(SCc3ccccc3F)ncc2Cl)sc2c1CCCC2	none (no result: D3 antag)
CCN(CC)CCn1c(NCc2nc3ccccc3n2Cc2ccccc2)nc2ccccc21	D3 antag -55
CCCNC(=O)c1cc(C2CCCCN2C(=O)c2ccc3ccccc3c2)on1 (centres undefined)	none (no result: D1 antag, D1 agonist, D1 PAM)
CC1CCN(C(C(=O)Nc2ccc3c(c2)OCO3)c2ccccc2)CC1 (centres undefined)	D1 antag -42
CC1(C)CC(=O)C2=C(C1)NC(SCC(=O)Nc1ccccc1)=C(C#N)C2c1ccco1 (centres undefined)	none
NC(=O)c1ccc[n+](CC(=O)c2ccc(Cl)c(Cl)c2)c1	D1 antag -83
CCCCSc1nc(O)cc(=O)n1CC	D1 agonist 38.1
O=C(c1cc(COc2cccc3cnccc23)on1)N1CCCC(CCCO)C1 (centres undefined)	D1 antag -55.5
CCOC(=O)c1ccc(CC(=O)c2ccc(O)c(O)c2O)o1	D1 antag -48
COc1ccc(CNCC(O)(c2ccc(Cl)cc2)c2ccc(Cl)cc2)cc1	none
Cc1ccc(OCC(=O)Nc2ccc3oc(=O)ccc3c2)c(C)c1	D1 antag -56
CSc1oc(-c2ccccc2)nc1S(=O)(=O)c1ccc(C)cc1	D1 antag -35
CCCCC(CC)c1nnc(NC(=O)c2cccs2)s1 (centres undefined)	none
CN=C(C)/C(C(=O)OC)=C(/O)c1ccc(Cl)cc1Cl	none
N#C/C(=C/c1ccc(-c2ccccc2)o1)c1nc(-c2cccs2)cs1	D1 agonist 215.0
COc1cc(CNc2ccc(N3CCN(C(C)=O)CC3)cc2)ccc1OCc1ccc(F)cc1	none
Cn1c(SCc2ccc(Br)cc2)nnc1-c1cccs1	none
Cc1ccc(NC(=O)C2CCCN(S(=O)(=O)c3ccc4[nH]c(=O)ccc4c3)C2)cc1Cl (centres undefined)	D1 antag -48 (no result: D3 antag)
CCCCCc1cc(=O)oc2c(C(CCN3CCCC3)c3cc(OC)c(OC)c(OC)c3)c(OC)cc(OC)c12 (centres undefined)	D3 antag -51, D1 antag -34, D1 agonist 37
CCOC(=O)N1CCC(N2CCN(S(=O)(=O)CC)CC2)CC1	D3 antag -132.9
Cc1ccc(SCC(=O)Nc2ccc(N3CCN(C)CC3)c(F)c2)cc1	D3 antag -53, D1 antag -59
O=C(NC(=S)Nn1cnnc1)c1ccccc1Cl	none
COc1ccc(N=C2SCC(c3ccc([N+](=O)[O-])cc3)=NN2CCO)cc1	none
Cc1[nH]c2ccccc2c1/C=N/NC(=O)c1ccccc1	none
C=COC(=O)CSc1snc(SCC(=O)OC)c1C#N	none
Cc1ccc(N(C)S(=O)(=O)c2nnc(NC(=O)c3ccco3)s2)cc1	D3 antag inconclusive
Cc1cccc(CSc2nc3c(c(-c4cccs4)c2C#N)CN(C)CC3)c1	D1 antag -38
Cc1cc(N2CCN(C)CC2)nc2ccc(NC(=O)CCC(=O)NCCC3=CCCCC3)cc12	D3 antag -53 (no result: D1 antag, D1 agonist, D1 PAM)
COC(=O)c1cc(O)cc(OC)c1Oc1cc(C)cc(O)c1C(=O)O	D3 antag inconclusive
Cc1cc(NC(=O)Nc2ccc(Cl)cc2)n(C(C)(C)C)n1	none
CCN(CC)c1ccc(NC(=O)CCCN2C(=O)C(c3ccccc3)Oc3cccnc32)c(C)c1 (centres undefined)	none (no result: D3 antag)
CCC1Oc2ccccc2N(CC(=O)NCCN2CCc3ccccc3C2)C1=O (centres undefined)	D3 antag -53
CS(=O)(=O)N(CCCC(=O)N1CCCCCC1)c1cccc(Cl)c1	D1 antag -38.3
CCOc1ccc2[nH]c(C)c(CN3CCN(CC)CC3)c(=O)c2c1	none
O=C(COC(=O)CN1C(=O)C2CCCCC2C1=O)NNC(=O)c1ccc(Cl)cc1 (centres undefined)	D3 antag -75
O=C(N/N=C/c1ccc(O)cc1O)c1ccncc1	D3 ag 42

High-throughput results: PubChem BioAssay, National Center for Advancing Translational Sciences (NCATS)
